Experimental data taken from the supplement of paper PMC11634586.
Counter-ions that a name gives are not always drawn. A number with no mark means an inactive call.

What follows are molecules tested on NCI-H1688 (assay: inhibition of cell viability relative to untreated control (fraction); higher = stronger growth inhibition, active = 0.5 or more). Settings: 30 µM; 24 h.
Method: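 Natural product library (TargetMol, 640 compounds) screened on NCI-H1688 SCLC cells at 30 µM for 24 h; viability by CCK-8 absorbance at 450 nm, normalised to untreated control and expressed as inhibition rate (fraction). Compounds with >50% reduction in viability were selected as hits.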

Row | SMILES | inhibition of cell viability
1 | C=C(C)[C@@H]1CC[C@]2(C(=O)O)CC[C@]3(C)[C@H](CC[C@@H]4[C@@]5(C)CC[C@H](O)C(C)(C)[C@@H]5CC[C@]43C)[C@@H]12 [Betulinic acid] | 0.622 (active)
2 | C[N+](C)(C)CC(=O)O [Betaine hydrochloride] | -0.247
3 | CCc1c2c(nc3ccc(OC(=O)N4CCC(N5CCCCC5)CC4)cc13)-c1cc3c(c(=O)n1C2)COC(=O)[C@]3(O)CC [Irinotecan] | 0.684 (active)
4 | N[C@@H]1CONC1=O [D-Cycloserine] | 0.0589
5 | C=C1CC[C@H]2O[C@]2(C)CC[C@@H]2[C@@H]1CC2(C)C [Caryophyllene oxide] | -0.0678
6 | CC(C)=CCC[C@](C)(O)[C@H]1CC[C@]2(C)[C@@H]1[C@H](O)C[C@@H]1[C@@]3(C)CC[C@H](O)C(C)(C)[C@@H]3[C@@H](O)C[C@]12C [Protopanaxatriol] | -0.051
7 | COc1cc2ccc(=O)oc2c(O)c1O [Fraxetin] | -0.0287
8 | O=c1c(-c2ccc(O)cc2)coc2cc(O[C@@H]3O[C@H](CO)[C@@H](O)[C@H](O)[C@H]3O)cc(O)c12 [Genistin] | 0.279
9 | C[C@]12CC[C@@H]3c4ccc(O)cc4CC[C@H]3[C@@H]1C[C@@H](O)[C@@H]2O [Estriol] | 0.0233
10 | COC(=O)[C@@H]1[C@H]2C[C@H]3c4[nH]c5ccccc5c4CCN3C[C@@H]2CC[C@@H]1O [Yohimbine hydrochloride] | 0.0994
11 | COc1cc(C=O)ccc1O [Vanillin] | 0.219
12 | C[C@H](CCC(=O)O)[C@H]1CC[C@H]2[C@@H]3C[C@H](O)[C@@H]4C[C@H](O)CC[C@]4(C)[C@H]3CC[C@]12C [Hyodeoxycholic acid (HDCA)] | -0.163
13 | C[C@@H]1[C@H](O)[C@@H](C)/C=C/C=C/C=C/C=C/C=C/C=C/C=C/[C@H](O[C@@H]2O[C@H](C)[C@@H](O)[C@H](N)[C@@H]2O)C[C@@H]2O[C@](O)(C[C@@H](O)C[C@@H](O)[C@H](O)CC[C@@H](O)C[C@@H](O)CC(=O)O[C@H]1C)C[C@H](O)[C@H]2C(=O)O [Amphotericin B] | 0.0269
14 | NCCCNCCCCNCCCN [Spermine] | -0.283
15 | Nc1ccccc1C(=O)CC(N)C(=O)O (stereo not given) [Kynurenine] | -0.292
16 | O=c1cc(-c2ccc(O)c(O)c2)oc2cc(O[C@@H]3O[C@H](CO)[C@@H](O)[C@H](O)[C@H]3O)cc(O)c12 [Cynaroside] | 0.705 (active)
17 | O=c1ccc2ccccc2o1 [Coumarin] | -0.151
18 | CC(=O)O[C@@]12CO[C@@H]1C[C@H](O)[C@@]1(C)C(=O)[C@H](O)C3=C(C)[C@@H](OC(=O)[C@H](O)[C@@H](NC(=O)OC(C)(C)C)c4ccccc4)C[C@@](O)([C@@H](OC(=O)c4ccccc4)[C@H]21)C3(C)C [Docetaxel] | 0.493
19 | C[C@H]1[C@H](C)CC[C@]2(C(=O)O[C@@H]3O[C@H](CO[C@@H]4O[C@H](CO)[C@@H](O[C@@H]5O[C@H](C)[C@H](O)[C@@H](O)[C@H]5O)[C@H](O)[C@H]4O)[C@@H](O)[C@H](O)[C@H]3O)CC[C@]3(C)C(=CC[C@@H]4[C@@]5(C)C[C@@H](O)[C@H](O)[C@@](C)(CO)[C@@H]5CC[C@]43C)[C@H]12 [Asiaticoside] | 0.145
20 | CC(C)C[C@@H](NC(=O)[C@H](C)NC(=O)CNC(=O)[C@@H](NC=O)C(C)C)C(=O)N[C@@H](C)C(=O)N[C@@H](C(=O)N[C@H](C(=O)N[C@H](C(=O)N[C@@H](Cc1c[nH]c2ccccc12)C(=O)N[C@H](CC(C)C)C(=O)N[C@@H](Cc1c[nH]c2ccccc12)C(=O)N[C@H](CC(C)C)C(=O)N[C@@H](Cc1c[nH]c2ccccc12)C(=O)N[C@H](CC(C)C)C(=O)N[C@@H](Cc1c[nH]c2ccccc12)C(=O)NCCO)C(C)C)C(C)C)C(C)C [Gramicidin] | 0.981 (active)

Row | SMILES | inhibition of cell viability
21 | O=C1O[C@H]([C@H](O)CO)C([O-])=C1O.[Na+] [Sodium erythorbate] | 0.0513
22 | COc1ccc([C@@H]2OC[C@H]3[C@@H]2CO[C@@H]3c2ccc(O[C@@H]3O[C@H](CO)[C@@H](O)[C@H](O)[C@H]3O)c(OC)c2)cc1OC [Forsythin] | -0.0217
23 | C[C@H]1CC[C@@]2(OC1)O[C@H]1C[C@H]3[C@@H]4CC[C@@H]5C[C@@H](O)CC[C@]5(C)[C@H]4CC[C@]3(C)[C@H]1[C@@H]2C [Sarsasapogenin] | -0.0422
24 | CC[C@]1(O)C[C@H]2CN(CCc3c([nH]c4ccccc34)[C@@](C(=O)OC)(c3cc4c(cc3OC)N(C=O)[C@H]3[C@@](O)(C(=O)OC)[C@H](OC(C)=O)[C@]5(CC)C=CCN6CC[C@]43[C@@H]65)C2)C1 [Vincristine sulfate] | 0.847 (active)
25 | COc1cc2c(=O)c(-c3ccc(O)cc3)coc2cc1O[C@@H]1O[C@H](CO)[C@@H](O)[C@H](O)[C@H]1O [Glycitin] | 0.491
26 | CC1=C(/C=C/C(C)=C/C=C/C(C)=C/C=C/C=C(C)/C=C/C=C(C)/C=C/C2=C(C)CCCC2(C)C)C(C)(C)CCC1 [Beta-Carotene] | 0.426
27 | C[C@]12CC[C@@H]3c4ccc(O)cc4CC[C@H]3[C@@H]1CCC2=O [Aquacrine] | 0.0269
28 | C[C@H]1[C@H](C)CC[C@]2(C(=O)O)CC[C@]3(C)C(=CC[C@@H]4[C@@]5(C)C[C@@H](O)[C@H](O)[C@@](C)(CO)[C@@H]5CC[C@]43C)[C@H]12 [Asiatic acid] | 0.00351
29 | Cc1coc2c1C(=O)C(=O)c1c-2ccc2c(C)cccc12 [Tanshinone I] | 0.929 (active)
30 | O=C(O)C1=C[C@@H](O)[C@@H](O)[C@H](O)C1 [Shikimic Acid] | 0.0707
31 | CC(C)=CCC[C@](C)(O[C@@H]1O[C@H](CO)[C@@H](O)[C@H](O)[C@H]1O)[C@H]1CC[C@]2(C)[C@@H]1[C@H](O)C[C@@H]1[C@@]3(C)CC[C@H](O)C(C)(C)[C@@H]3[C@@H](O[C@@H]3O[C@H](CO)[C@@H](O)[C@H](O)[C@H]3O[C@@H]3O[C@@H](C)[C@H](O)[C@@H](O)[C@H]3O)C[C@]12C [Ginsenoside Re] | -0.0285
32 | Cn1c(=O)c2[nH]cnc2n(C)c1=O [Aminophylline] | 0.644 (active)
33 | Cc1cccc2c3c(ccc12)C1=C(C(=O)C3=O)[C@@H](C)CO1 [Dihydrotanshinone I] | 0.992 (active)
34 | CC(C)=C1C/C=C(\C)CC/C=C(\C)CC1=O [Germacrone] | 0.245
35 | C/C=C(/C)C(=O)O[C@H]1[C@H](OC(C)=O)[C@@]2(CO)C(CC1(C)C)C1=CCC3[C@@]4(C)CCC(O[C@@H]5O[C@H](C(=O)O)[C@@H](O[C@@H]6O[C@H](CO)[C@@H](O)[C@H](O)[C@H]6O)[C@H](O)[C@H]5O[C@@H]5O[C@H](CO)[C@@H](O)[C@H](O)[C@H]5O)[C@](C)(CO)C4CC[C@@]3(C)[C@]1(C)C[C@H]2O.C/C=C(\C)C(=O)O[C@H]1[C@H](OC(C)=O)[C@@]2(CO)C(CC1(C)C)C1=CCC3[C@@]4(C)CCC(O[C@@H]5O[C@H](C(=O)O)[C@@H](O[C@@H]6O[C@H](CO)[C@@H](O)[C@H](O)[C@H]6O)[C@H](O)[C@H]5O[C@@H]5O[C@H](CO)[C@@H](O)[C@H](O)[C@H]5O)[C@](C)(CO)C4CC[C@@]3(C)[C@]1(C)C[C@H]2O (stereo not given in full) [Escin] | 0.982 (active)
36 | O=C1c2c(O)cc(O)cc2OC(c2ccc(O)c(O)c2)C1O (stereo not given) [Taxifolin (Dihydroquercetin)] | 0.086
37 | O=C(O)C(O)Cc1ccc(O)c(O)c1 (stereo not given) [Sodium Danshensu] | -0.0463
38 | COc1cc(/C=C/C(=O)O)ccc1O [Ferulic Acid] | 0.0447
39 | OC[C@H]1O[C@H](O)[C@H](O)[C@@H](O)[C@H]1O [Alpha-D-galactose] | 0.0334
40 | C[C@H](CCC(=O)O)[C@H]1CC[C@H]2[C@@H]3CC[C@@H]4C[C@H](O)CC[C@]4(C)[C@H]3CC[C@]12C [Lithocholic acid] | -0.0194
